Several values for one entry are separate records, joined by “and”; a condition that tells them apart may be missing. Equal values may be shown once. Results filed as inconclusive are left out. Activity calls are given as the source filed them. Unless noted, calls come from the whole dose curve; as a rule, active = well fitted curve in the direction sought with a large enough effect; inconclusive = small, poorly fitted or top-dose-only effect, or another doubt; inactive = no such curve, though single readings can be large; an effect the other way counts as inactive or inconclusive.

The target of experiment [1] is Mitogen-activated protein kinase 10 (Mus musculus) (UniProt Q61831). In words: JNK3 AlphaScreen Assay (AID 530; active = well fitted curve in either direction with a large enough effect, not every such curve was filed as active;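 note: kinase came from lysate of stimulated human HepG2 cells; signal reports phosphorylation of biotinylated GST-cJun 1-79 at Ser73 with 10 µM ATP; % is set by controls: 0 for no effect and ±100 for the full control effect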). An outline of the steps: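 Biotinylated GST-cJun(1-79) served as substrate for JNK3 in HepG2 lysates stimulated with IL-1beta and TNF-alpha. ATP was 10 uM final, pH 7.6. Ser73 phosphorylation was quantified by AlphaScreen (680 nm excitation).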
(Alpha assays give light when donor and acceptor beads are brought close together.)

A short description of experiment [2]: Cell Viability - N2a (AID 540).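 Note: cells exposed to compound for 40 h at 37 °C; plate controls were DMSO alone for no effect and tamoxifen control for full effect; nearly all actives have a fitted effect of over 45% in size.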 The settings on record: N2a mouse neuroblastoma cell viability; activity change, negative = cytotoxicity: at 92.2 µM (top of the series). An outline of the steps: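 N2a mouse neuroblastoma, 1500 cells/well, 5 hr settle; compound 40 hr, 37 °C; CellTiter-Glo 20 min RT; luminescence; Hill-fit AC50.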
Experiment [3] in a line: Cell Viability - Renal Proximal Tubule (AID 545).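 Note: cells exposed to compound for 40 hours; 0% = DMSO only and -100% = 100 µM tamoxifen; nearly all actives have a fitted effect of over 40% in size.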 The gist of the method:
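Viability taken as intracellular ATP (CellTiter-Glo luminescence) after 40 hr, 37 °C compound treatment of primary proximal tubule cells from rat kidney, 1000 cells/well; Hill-equation fits of qHTS concentration-response data gave AC50.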

Experiment [4] can be described thus: Cell Viability - Mesenchymal (AID 546).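 Note: cells exposed to compound for 40 hours before reading; 0% = DMSO only and -100% = 100 µM tamoxifen.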 The gist of the method:
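In this qHTS cytotoxicity format, glomerulus-derived human mesenchymal kidney cells received compound for 40 hr, then luciferase-based ATP quantitation. Concentration-response data were fitted with the Hill equation.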

Experiment [5] can be described thus: Cellular Toxicity (caspase-3) Mesangial (AID 660).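 Note: combined caspase 3 and 7 activity read by Caspase-Glo luminescence; cells exposed to compound for 16 h before the caspase read.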 An outline of the steps:
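Luminescent Caspase-Glo 3/7 readout (aminoluciferin substrate cleavage, 20 min RT) after 16 h compound exposure at 37 °C of normal human mesangial cells. Signal increase normalized between DMSO basal and 100 uM tamoxifen; Hill-equation AC50.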

Experiment [6] is described as follows: Cellular Toxicity (caspase-3) Renal Proximal Tubule (AID 667).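 Note: cells exposed to compound for 16 hours at 37 °C before detection; 0% = DMSO basal and 100% = 10 µM staurosporine.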 An outline of the steps: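 Caspase 3/7 activation measured by luminescent aminoluciferin release in primary rat proximal tubule cells after 16 hr compound exposure at 37 °C. AC50 from Hill-fitted concentration-response, scaled between DMSO and 10 uM staurosporine.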
The target in experiment [7] is Cytochrome P450 3A4 (Homo sapiens) (UniProt P08684). In words: qHTS Assay for Inhibitors and Substrates of Cytochrome P450 3A4 (AID 884). Note: nearly all actives have a fitted effect of over 50% in size. Note: potency is the fitted concentration of half-maximal effect. The gist of the method:
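Luminescent readout of luciferin produced by CYP3A4 (20 nM) dealkylation of Luciferin-PPXE, 25 uM (its KM). NADPH-driven reaction ran 60 min at RT after 10 min compound preincubation; data scaled to 57 uM ketoconazole as 100% inhibition.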
For orientation: Quantitative high-throughput screening tests each substance at several concentrations.

Experiment [8] can be described thus: Cell Viability - LYMP2-005 (AID 967).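 Note: plate controls were DMSO only for no effect and 92 µM tetraoctylammonium bromide control for full effect.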 An outline of the steps:
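LYMP2-005 human lymphoblastoid cells (2500/well) were treated with compounds for 24 h at 37 C. Intracellular ATP was then measured by CellTiter-Glo luminescence after 30 min at room temperature. AC50 values came from Hill-equation fits of qHTS concentration-response data.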

Experiment [9] in a line: Cell Viability - LYMP2-010 (AID 981).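 Note: cells exposed to compound for 24 hours at 37 °C; % is set by controls: 0 for no effect and ±100 for the full control effect; nearly all actives have a fitted effect of over 55% in size.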 An outline of the steps: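 qHTS cytotoxicity, 1536-well: 2500 cells/well, 5 hr settle, 24 hr compound at 37 C, CellTiter-Glo 30 min RT, luminescence read. Decrease in ATP = toxicity; AC50 via standard Hill equation. Positive control tetraoctylammonium bromide.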
Experiment [10] is described as follows: Cell Viability - LYMP2-024 (AID 988).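 Note: plate controls were DMSO only for no effect and 92 µM tetraoctylammonium bromide for full effect; nearly all actives have a fitted effect of over 60% in size.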 An outline of the steps:
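ATP-based luminescence (CellTiter-Glo, 30 min RT) after 24 h compound exposure at 37 C of 2500 lymphoblastoid cells/well; decrease in ATP taken as cytotoxicity. qHTS concentration-response fitted to standard Hill equation for AC50.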

Experiment [11] concerns the target Vitamin D3 receptor (Homo sapiens) (UniProt P11473). In words: qHTS assay for small molecule antagonists of vitamin D receptor signaling (AID 588541; calls by dose curve;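 note: receptor activated by calcitriol during compound treatment; % is set by controls: 0 for no effect and ±100 for the full control effect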). An outline of the steps: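 VDR-UAS-bla HEK293T cells (2000/well, 2% charcoal-stripped FBS) were treated with titrated compounds plus 1-alpha,25-dihydroxyvitamin D3 (50 nM or 3 nM final) for 16 h at 37 C. CCF4 beta-lactamase fluorescence was read; Hill fits gave IC50.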

A short description of experiment [12]: qHTS assay for small molecule antagonists of retinoid X receptor alpha signaling (AID 588546).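 Note: cells stimulated with 9-cis-retinoic acid as agonist; % is set by controls: 0 for no effect and ±100 for the full control effect.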 The settings on record: HEK293T RXRa-UAS-bla, beta-lactamase ratio, antagonist mode; measured here: W530 green channel, cytotoxicity proxy. An outline of the steps: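 Beta-lactamase reporter inhibition, read as CCF4 fluorescence ratio (ex 405, em 460/530 nm) after 2 h at RT. HEK293T UAS-bla cells, 2500/well, were stimulated with 9-cis-RA at 500 or 100 nM final alongside test compound for 18 h at 37 C.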

In experiment [13] the target is Voltage-gated inwardly rectifying potassium channel KCNH2 (Homo sapiens) (UniProt Q12809). In words: qHTS Assay for Small Molecule Inhibitors of the Human hERG Channel Activity (AID 588834).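 Note: top concentration of the series differs between compounds; % is set by controls: 0 for no effect and ±100 for the full control effect; lower thallium flux fluorescence means stronger hERG block; nearly all actives have a fitted effect of over 50% in size.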 The gist of the method:
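hERG block measured as reduced thallium-dye (FluxOR) fluorescence after stimulation buffer addition, read over 2 min. Cells were hERG-BacMam-transduced U2OS exposed to compound ~10 min […]; concentration-response fitted with Hill equation for AC50.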

Experiment [14] can be described thus: qHTS assay for small molecule disruptors of the mitochondrial membrane potential - 1 hr assay (AID 651754; calls by dose curve; note: nearly all actives have a fitted effect of over 35% in size; note: potency is the fitted concentration of half-maximal effect). The gist of the method: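 Read-out: dye fluorescence at 490 nm ex/535 nm em (monomers) and 540 nm ex/590 nm em (aggregates) in HepG2 cells. Compound exposure 1 hr at 37C, followed by 30 min dye loading.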
The nature of experiment [15]: qHTS assay for cell viability of HEK293 cells (AID 743288). Note: % is set by controls: 0 for no effect and ±100 for the full control effect; nearly all actives have a fitted effect of over 50% in size. The conditions noted are these: ATP luminescence (CellTiter-Glo), 18 h, stronger effect = lower value. An outline of the steps: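 Readout is luciferase-coupled ATP content (CellTiter-Glo luminescence, 30 min room temperature) as a measure of metabolically competent cells. Parental HEK293 cells were plated 5 h or more before compound addition, then treated 18 h at 37 C.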

The target in experiment [16] is Nuclear receptor subfamily 1 group I member 2 (Rattus norvegicus) (UniProt Q9R1A7). In words: qHTS assay for small molecule activators of the rat pregnane X receptor (rPXR) signaling pathway (AID 651751; call rule not given here; note: 0% is about no effect). The settings on record: rPXR reporter cells, luciferase (One-Glo), 24 h.
Experiment [17] can be described thus: qHTS assay for small molecule activators of the human pregnane X receptor (PXR) signaling pathway (AID 720659; call rule not given here; note: 0% is about no effect).
Experiment [18] can be described thus: Cell Viability - HUV-EC-C (AID 542).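 Note: cells exposed to compound for 40 hours; % is set by controls: 0 for no effect and ±100 for the full control effect; nearly all actives have a fitted effect of over 35% in size.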 An outline of the steps:
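Luminescent ATP read-out (CellTiter-Glo, 20 min room temperature) after 40 hr compound treatment of HUV-EC-C cells at 37 °C. Concentration-response data fitted with the standard Hill equation to give AC50; tamoxifen and doxorubicin served as positive controls.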

Experiment [19] in a line: MultiTox-Fluor Cytotoxicity Assay - LYMP1-001 - Live Cells (AID 947).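 Note: 0% = DMSO only and full inhibition = tetraoctylammonium bromide control.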
Experiment [20] can be described thus: Cell Viability - LYMP2-016 (AID 984).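 Note: cells exposed to compound for 24 hours at 37 °C; % is set by controls: 0 for no effect and ±100 for the full control effect; nearly all actives have a fitted effect of over 55% in size.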 The gist of the method: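 Cytotoxicity was scored by luminescent ATP content (CellTiter-Glo) after 24 h compound exposure at 37 C of a human lymphoblastoid line at 2500 cells/well. Concentration-response data were fitted to the Hill equation for AC50.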

Nuclear receptor subfamily 1 group I member 2 (Rattus norvegicus), sequence (Q9R1A7 whole entry, looked up): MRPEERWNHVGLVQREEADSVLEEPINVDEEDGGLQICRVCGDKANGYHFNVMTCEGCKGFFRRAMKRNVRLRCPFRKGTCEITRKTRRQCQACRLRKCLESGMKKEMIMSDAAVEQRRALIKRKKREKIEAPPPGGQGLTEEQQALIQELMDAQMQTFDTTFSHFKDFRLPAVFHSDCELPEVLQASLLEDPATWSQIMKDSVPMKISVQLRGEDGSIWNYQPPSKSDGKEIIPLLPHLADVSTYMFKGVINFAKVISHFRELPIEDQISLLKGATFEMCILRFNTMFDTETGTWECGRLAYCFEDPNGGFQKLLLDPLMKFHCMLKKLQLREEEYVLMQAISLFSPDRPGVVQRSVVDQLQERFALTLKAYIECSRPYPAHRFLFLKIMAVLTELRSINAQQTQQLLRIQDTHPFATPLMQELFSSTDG
Voltage-gated inwardly rectifying potassium channel KCNH2 (Homo sapiens), sequence (Q12809 whole entry, looked up): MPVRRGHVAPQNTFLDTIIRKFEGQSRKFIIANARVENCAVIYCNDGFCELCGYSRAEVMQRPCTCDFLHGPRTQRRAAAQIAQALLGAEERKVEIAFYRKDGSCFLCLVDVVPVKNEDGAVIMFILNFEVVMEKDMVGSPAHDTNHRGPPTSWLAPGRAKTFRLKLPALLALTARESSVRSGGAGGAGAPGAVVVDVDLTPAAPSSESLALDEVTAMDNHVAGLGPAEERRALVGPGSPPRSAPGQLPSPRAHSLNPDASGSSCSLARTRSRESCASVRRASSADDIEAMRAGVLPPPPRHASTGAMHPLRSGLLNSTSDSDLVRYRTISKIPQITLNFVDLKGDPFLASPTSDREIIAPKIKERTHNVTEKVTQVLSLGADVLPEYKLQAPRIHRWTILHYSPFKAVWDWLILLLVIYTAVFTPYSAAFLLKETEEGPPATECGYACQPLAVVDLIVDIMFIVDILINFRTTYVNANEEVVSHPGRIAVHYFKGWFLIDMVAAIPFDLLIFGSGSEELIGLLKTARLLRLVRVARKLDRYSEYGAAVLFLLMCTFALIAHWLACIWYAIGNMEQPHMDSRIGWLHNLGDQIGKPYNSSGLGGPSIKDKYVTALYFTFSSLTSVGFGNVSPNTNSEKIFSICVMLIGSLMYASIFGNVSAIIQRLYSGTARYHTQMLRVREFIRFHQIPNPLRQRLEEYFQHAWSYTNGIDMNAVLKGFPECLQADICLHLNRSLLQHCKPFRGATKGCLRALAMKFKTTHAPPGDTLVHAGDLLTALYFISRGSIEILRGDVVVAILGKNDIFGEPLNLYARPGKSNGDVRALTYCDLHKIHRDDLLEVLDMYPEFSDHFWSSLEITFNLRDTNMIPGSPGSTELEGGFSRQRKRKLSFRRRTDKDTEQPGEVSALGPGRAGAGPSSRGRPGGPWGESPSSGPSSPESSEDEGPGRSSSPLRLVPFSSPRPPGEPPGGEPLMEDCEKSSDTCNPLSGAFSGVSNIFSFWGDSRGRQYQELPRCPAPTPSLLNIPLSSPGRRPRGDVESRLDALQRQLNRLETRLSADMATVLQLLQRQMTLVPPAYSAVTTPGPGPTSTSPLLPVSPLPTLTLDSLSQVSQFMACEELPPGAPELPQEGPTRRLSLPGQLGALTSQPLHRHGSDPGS
Vitamin D3 receptor (Homo sapiens), sequence (P11473 whole entry, looked up): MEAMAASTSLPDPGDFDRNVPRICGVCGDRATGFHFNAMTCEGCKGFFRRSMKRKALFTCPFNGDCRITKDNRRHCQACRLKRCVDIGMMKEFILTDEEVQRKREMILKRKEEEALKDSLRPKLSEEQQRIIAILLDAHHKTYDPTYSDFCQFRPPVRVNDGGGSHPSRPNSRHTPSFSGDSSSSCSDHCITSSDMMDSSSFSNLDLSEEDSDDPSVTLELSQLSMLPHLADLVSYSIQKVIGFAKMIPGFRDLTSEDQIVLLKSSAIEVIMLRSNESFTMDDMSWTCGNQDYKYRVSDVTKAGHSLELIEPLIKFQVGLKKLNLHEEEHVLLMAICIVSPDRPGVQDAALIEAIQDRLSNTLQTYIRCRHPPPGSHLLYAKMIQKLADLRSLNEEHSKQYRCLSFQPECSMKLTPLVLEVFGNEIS
Cytochrome P450 3A4 (Homo sapiens), sequence (P08684 whole entry, looked up): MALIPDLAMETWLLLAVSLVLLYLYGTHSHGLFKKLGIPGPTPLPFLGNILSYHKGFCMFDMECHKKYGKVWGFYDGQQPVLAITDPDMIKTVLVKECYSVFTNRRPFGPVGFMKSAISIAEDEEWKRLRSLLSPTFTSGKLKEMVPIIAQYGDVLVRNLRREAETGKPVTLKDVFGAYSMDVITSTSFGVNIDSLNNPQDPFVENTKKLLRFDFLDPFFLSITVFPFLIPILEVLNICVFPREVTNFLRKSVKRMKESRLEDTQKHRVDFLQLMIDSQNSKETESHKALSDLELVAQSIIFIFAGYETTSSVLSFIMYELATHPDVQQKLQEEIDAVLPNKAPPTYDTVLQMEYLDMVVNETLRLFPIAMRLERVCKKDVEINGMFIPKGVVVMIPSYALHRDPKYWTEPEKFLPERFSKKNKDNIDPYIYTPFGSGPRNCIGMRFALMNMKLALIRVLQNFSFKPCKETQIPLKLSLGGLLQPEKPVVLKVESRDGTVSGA

On to `C=COC(C)=O`, for which the Potency result in [1], in [2], in experiment [4], in experiment [7], in experiment [8] and in [9] was “inactive” each time. Moreover, the Potency result in experiment [10], in experiment [13] and in experiment [14] was “inactive” throughout. Moreover, the outcome in experiment [3], in [5], in experiment [6], in [11] and in experiment [17] was inactive. For the same compound, the values for the max response in experiment [12], in experiment [15] and in experiment [16] were -12.3%, -3.61% (inactive) and 2.31% (inactive), respectively.

For the compound `O=[N+]([O-])c1ccc(Cl)c(Cl)c1Cl`, the Potency result in experiment [1], in experiment [2], in [18], in [4], in [7] and in experiment [8] was “inactive” in each case. Also, the Potency result in experiment [9], in experiment [20], in [10] and in experiment [13] was “inactive” each time. The result in experiment [5], in experiment [6], in experiment [19], in [11] and in experiment [17] was inactive. Also, the max response was -8.55% in [12], 8.59% (inactive) in experiment [15] and -4.87% (inactive) in experiment [16].

Turning to `OCC(Cl)CCl` (configuration not stated), the Potency result in [1], in experiment [2], in [18], in experiment [7], in [8] and in experiment [9] was “inactive” throughout. Further, the Potency result in [10], in experiment [13] and in experiment [14] was “inactive” throughout. Besides, the compound was called inactive in experiment [3], in experiment [5], in experiment [19], in experiment [11] and in experiment [17]. Besides, the max response was -11.1% in experiment [12], -6.78% (inactive) in [15] and 2.56% (inactive) in experiment [16].

With `Nc1c(Cl)cc([N+](=O)[O-])cc1Cl`, the Potency entry in [1], in [18], in [4], in experiment [7], in [8] and in experiment [20] was “inactive” in each case. Also, the Potency entry in experiment [13] is “inactive”. Further, the compound was classed as inactive in experiment [3], in [5], in experiment [6], in [19], in experiment [11] and in [17]. In addition, the max response in experiment [12] was 7.55% and -9.5%; in [15], 7.25% (inactive) and -11.8% (inactive). In addition, the Potency in [14] was 29.8 µM (active).

Consider `C=CCc1cc(OC)c2c(c1)OCO2`, for which the Potency result in [1], in experiment [2], in [18], in [4], in experiment [8] and in experiment [9] was “inactive” each time. Besides, the Potency result in experiment [20], in experiment [10], in experiment [13] and in experiment [14] was “inactive” in each case. Moreover, the outcome in experiment [3], in experiment [5], in experiment [6], in experiment [19], in [11] and in [17] was inactive. In [7], the Potency was 10 µM (active). Also, the max response in experiment [12] is -4.92%; in [15], -6.53% (inactive); in experiment [16], -3.31% (inactive).

As to `CCCCNC(=O)n1c(NC(=O)OC)nc2ccccc21`, the Potency entry in experiment [1], in [2], in experiment [4], in experiment [7], in experiment [8] and in experiment [9] was “inactive” in each case. The Potency result in [13] and in [14] was “inactive” each time. Also, the call in experiment [5], in experiment [6], in experiment [11] and in experiment [17] was inactive. For the same compound, the max response in [12] was 3.99%; in [15] it was -16.4% (inactive) and -17.6% (inactive).

For the compound `Clc1cccc(Cl)c1`, the Potency result in experiment [1], in experiment [2], in [18], in experiment [7], in experiment [8] and in [13] was “inactive” throughout. In addition, the Potency entry in [14] was “inactive”. Further, the call in experiment [3], in experiment [5], in [19], in [11] and in experiment [17] was inactive. In addition, the max response in [12] is -14.2%; in experiment [15], -11.3% (inactive); in experiment [16], 1.78% (inactive).

For the origin of these results see PubChem BioAssay (NCATS).
